Compound activity from PubChem BioAssay.
Most compounds without a hit are left out; they make up all but 15% or so of the library.
HCV inh: HCV inhibition. AID 651820. hit rate 3.4% among 340,000. Huh7.5.1 HCVcc-Cre infection, luciferase reporter, 44 h. Potency, µM (top dose mostly 41.8 µM), for inactives: at the top dose activity change, negative = inhibition, most hits filed as inhibitors; note: potency is the fitted concentration of half-maximal effect; % is set by controls: 0 for no effect and ±100 for the full control effect
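Whole-lifecycle infectious HCVcc-Cre system; cells 1,000/well, compound then virus (~0.5 moi) added 4 h after plating, 44 h culture. Luciferase read 15 sec following 15 min substrate incubation, room temp.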
SARS PLpro yeast: SARS-CoV PLP inhibition in yeast. S. cerevisiae expressing SARS-CoV PLpro, growth rescue. Potency, µM (series often up to 32.9 µM), without a hit: at the highest dose activity, positive = growth rescue, most hits filed as activators. hit rate 0.19% among 330,000. AID 485353; calls by dose curve; note: potency is the fitted concentration of half-maximal effect; 0% is about no effect; nearly all actives have a fitted effect of over 55% in size
Pf growth 96h: P. falciparum growth inhibition at 96 hours. P. falciparum luciferase reporter growth, 96 h. hit rate 6.9% among 320,000. Potency, µM (highest dose often 28.7 µM), inactives show at the top dose activity change, negative = inhibition, actives largely listed as inhibitors; note: potency is the fitted concentration of half-maximal effect; % is set by controls: 0 for no effect and ±100 for the full control effect
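Parasite growth measured via integrated firefly luciferase reporter in P. falciparum. Infected erythrocytes at 2% hematocrit, 0.05% parasitemia final were treated 96 hours at 37 C under 5% CO2, and luminescence was read.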
HCMV inh: blocks human cytomegalovirus replication; hit rate 4.5% among 410,000; activity change, negative = inhibition, % at 57.5 µM; HFF cells, HCMV-luciferase reporter, 72 h; active compounds read low; in the data active = activity change below about -60%; inconclusive = no clear call, values can overlap the other calls; inactive = above about -39%; note: % is set by controls: 0 for no effect and ±100 for the full control effect
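Screen run at 2 compound doses on HFFs infected with reporter HCMV, MOI 1 PFU/cell. Luciferase activity from cell lysates at 72 h post infection gave inhibition relative to buffer-only and Salinomycin wells.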
Sm TGR block: blocks Schistosoma mansoni thioredoxin glutathione reductase. Potency, µM (highest dose often 114 µM), for inactives: at the highest dose activity change, negative = inhibition, usual class: inhibitors. hit rate 3% among 360,000. purified TGR, DTNB reduction, TNB absorbance 405 nm. AID 485364; note: potency is the fitted concentration of half-maximal effect; % is set by controls: 0 for no effect and ±100 for the full control effect; nearly all actives have a fitted effect of over 60% in size
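Kinetic colorimetric format: TGR-catalysed, NADPH-driven DTNB reduction monitored via TNB absorbance. Enzyme dispensed at 20 nM; compound exposure 15 min at room temperature before reaction start.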
Pf growth 48h: inhibits P. falciparum growth in the first generation, 48 h. P. falciparum luciferase growth in erythrocytes, 48 h. Potency, µM (top dose mostly 28.7 µM), for the others: top-dose activity change, negative = inhibition, most hits filed as inhibitors. hit rate 5.9% among 310,000. AID 504832; note: potency is the fitted concentration of half-maximal effect; % is set by controls: 0 for no effect and ±100 for the full control effect
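Erythrocytes infected with P. falciparum carrying an integrated firefly luciferase reporter (2% hematocrit, 0.1% parasitemia final) were exposed to compounds in RPMI 1640 with 0.5% Albumax at 37 C, 5% CO2. Growth inhibition was scored as reduced luminescence.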
The depositor's hits bear a star; ? = inconclusive; · = not tested or not shown; [ ] = dose if it differs, or a comment. Unless noted, calls come from the whole dose curve; as a rule, active = well fitted curve in the direction sought with a large enough effect; inconclusive = small, poorly fitted or top-dose-only effect, or another doubt; inactive = no such curve, though single readings can be large; an effect the other way counts as inactive or inconclusive.

SMILES	HCV inh	SARS PLpro yeast	Pf growth 96h	HCMV inh	Sm TGR block	Pf growth 48h
c1ccc(C(c2nnnn2C2CCCC2)N2CCN(c3ccccc3)CC2)cc1 (stereo not drawn)	-3%	-20%	?	-25	-10%	13µM*
N#Cc1c(NC(=O)c2ccc(Cn3cc(Br)cn3)o2)sc2c1CCCCCC2	?	17%	-58%	-99*	-29%	-5%
CC(C)C(=O)Nc1nc(-c2ccc(S(=O)(=O)N3CCOCC3)cc2)cs1	-27%	6%	-27%	-30	-6%	0%
Cc1ccccc1N(C(=O)CNC(=O)c1ccco1)C(C(=O)NC1CCCC1)c1ccncc1 (stereo not drawn)	-5%	-3%	22%	-23	-8%	?
COc1ccc(CNC(=O)CCCC2=NS(=O)(=O)c3ccccc3N2)cc1	11%	3%	10µM*	-34	3%	13%
COc1ccc(S(=O)(=O)Nc2ccc(O)c3ccccc23)cc1	?	-29%	·	-104*	20µM*	?
CC(=O)c1cccc(NC(=O)Cn2nc(C)n3cccc3c2=O)c1	·	·	·	6	-13%	·
CCn1c(=O)c([N+](=O)[O-])c(NCCc2ccc(OC)c(OC)c2)c2ccccc21	?	-1%	21%	-72*	7%	?
CC(=O)Nc1ccc(Nc2nc(-c3cc4ccccc4oc3=O)cs2)cc1	?	11%	-24%	1	-27%	115%
Cc1ccc(S(=O)(=O)N(C)c2ccc(C(=O)N(C)Cc3nc4ccccc4c(=O)[nH]3)cc2)cc1	-17%	-2%	5.9µM*	-8	0%	12µM*
CCN(CC)S(=O)(=O)c1ccc(/C=C/C(=O)Nc2ccccc2N2CCOCC2)cc1	?	-1%	?	-16	4%	?
COc1ccc(C2CC(=O)C(c3ccccc3OC)=CN2Cc2ccccc2)cc1 (stereo not drawn)	·	·	·	27	·	·
CN(Cc1cccc(F)c1)C(=O)c1cc(S(=O)(=O)N2CCOCC2)ccc1N1CCCC1	19%	-5%	?	4	-20%	?
CCCCNC(=O)COC(=O)c1c2c(nc3ccccc13)/C(=C\c1cccs1)CC2	2.8µM*	·	·	120	·	·
CC(NC(=O)c1cc(COc2ccc(-n3cncn3)cc2)on1)c1ccc(F)cc1 (stereo not drawn)	·	·	·	18	·	·
CC(Cn1cncn1)C(=O)N1CCN(S(=O)(=O)c2ccccc2)CC1 (stereo not drawn)	15%	-7%	18%	-10	15%	-8%
OC[C@@H]1CN(Cc2ccco2)C[C@H](n2cnc3c(Nc4ccccc4)ncnc32)O1	·	·	·	63	·	·
COc1ccc2cc3cc(C(=O)NCCN4CCc5ccccc5C4)oc3nc2c1	?	-14%	?	·	-11%	3.3µM*
CC(=O)NC(CCS(C)(=O)=O)C(=O)Nc1cccc(C(C)=O)c1 (stereo not drawn)	16%	-2%	?	1	45µM*	6%
CCNC(=O)COC(=O)c1sccc1C	35%	-2%	31%	16	-1%	60%
C#C[C@]1(O)CC[C@H]2[C@@H]3CCC4=Cc5nc6nc7ccccc7n6cc5C[C@]4(C)[C@H]3CC[C@@]21C	?	·	5.2µM*	-30	?	3.7µM*
Cc1ccc(OC(C)C(=O)Nc2cccc(S(=O)(=O)N3CCCCCC3)c2)cc1 (stereo not drawn)	·	·	·	5	·	·
COc1ccccc1NS(=O)(=O)c1cc(NC(=O)c2[nH]c(C)c(C(C)=O)c2C)ccc1N1CCOCC1	?	-2%	?	-90*	-3%	7.4µM*
CCOc1ccc(/C=N/N2C(=O)C(CC(=O)Nc3ccc(F)cc3F)SC2=NC)cc1OC (stereo not drawn)	-16%	15%	12µM*	39	-1%	12µM*
O=C(Nc1ccc2c(c1)OCO2)c1cc(-c2ccc(Cl)cc2)on1	·	·	·	4	7%	·
SMILES	HCV inh	SARS PLpro yeast	Pf growth 96h	HCMV inh	Sm TGR block	Pf growth 48h
COc1cc(C2C(C#N)=C(N)Oc3c2ccc2ccccc32)ccc1OCC(=O)Nc1ccc(C)cc1 (stereo not drawn)	2µM*	6%	0%	26	4%	10µM*
O=C(Nc1cccc(-c2nn[nH]n2)c1)c1cccs1	10%	-2%	?	29	0%	28%
Cc1cc2nn(-c3cccc4ccccc34)nc2cc1NC(=O)c1cccs1	?	-6%	7.4µM*	-34	2%	·
COC(=O)CN(c1cc(Cl)ccc1OC)S(=O)(=O)c1ccc(C)cc1	?	1%	-14%	?	-6%	2.1µM*
CCOC(=O)C1CCN(C(=O)c2ccc(S(=O)(=O)Nc3ccccc3OC)cc2)CC1	?	3%	12µM*	-9	4%	?
Cc1c(-c2cccc(Cl)c2)nc2ccccc2c1C(=O)NC1CC1	-9%	0%	10µM*	9	-1%	-24%
Cn1ncc([N+](=O)[O-])c1C(=O)Nc1nccs1	8%	-11%	19%	-64*	-1%	-18%
COc1ccc(OC)c(C(c2nnnn2Cc2ccccc2)N2CCN(C3CCCCC3)CC2)c1 (stereo not drawn)	-16%	3%	-16%	-21	-12%	10µM*
COc1ccccc1-c1nc(S(=O)(=O)c2ccc(Cl)cc2)c(N(C)C)o1	14%	1%	333%	-8	?	4%
CCOc1ccc(NS(=O)(=O)c2ccc(C(=O)N3CCCCCC3)cc2)cc1	-17%	4%	82%	?	11%	?
CC(=O)O[C@H]1CC(C)(C)C(=C=C/C(C)=C/C=C/C(C)=C/C=C/C=C(C)/C=C/C=C(\C)C(=O)C[C@@]23O[C@]2(C)C[C@@H](O)CC3(C)C)[C@](C)(O)C1	-13%[8.37 µM]	1%	?	·	3.2µM*	9.3µM*
c1ccc(-c2ccccc2OCCOCCN2CCCCC2)cc1	?	-10%	44%	-28	-6%	?
COc1cc2c(cc1OC)CN(C(=O)CCNC(=O)c1ccccc1Cl)CC2	8%	2%	·	5	·	·
Fc1cccc(Cn2cc(C(=S)N3CCCCC3)c3ccccc32)c1	-8%	-9%	?	-32	2%	12µM*
O=C(COc1ccc(C(=O)NCCc2ccccc2)cc1)Nc1ccccc1	2%	6%	4.1µM*	3	1%	7%
C=CCN1C(C(=O)c2ccccc2)=C(OC(=O)COc2ccccc2)c2ccccc2S1(=O)=O	?	-94%	?	-35	11µM*	-10%
Oc1ccccc1CN(Cc1ccco1)CC(O)COCc1ccc(Cl)cc1 (stereo not drawn)	?	-13%	2.1µM*	?	-16%	2.9µM*
COc1cccc(/C=C/c2onc(C)c2S(=O)(=O)N2CCC(C(=O)N3CCCCC3)CC2)c1	·	·	·	?	0%	·
CCCCN=CN1c2ccccc2-n2cccc2C1c1ccc(CC)cc1 (stereo not drawn)	·	·	·	52	·	·
CCCOCc1ccc(O)c2ncccc12	5.6µM*	-17%	4.7µM*	-104*	28µM*	12µM*
